The values that follow come from PubChem BioAssay AID651692 (Broad Institute, 2012).

Entries with a potency or affinity are not part of this list. Active and inactive are the calls of the source.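 How the source made its calls: active means fitted half-maximal concentration for loss of cell signal no higher than twice the top valid tested concentration; inconclusive means flat curve at 30 to 70% inhibition, or poor fit; inactive means flat within 30%, signal rise, or potency above limit.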

This experiment can be described thus: MDA-MB-231 cell growth inhibition, dose response, cytotoxicity control for RAD54 inhibitor project, CellTiter-Glo luminescence, cherry-pick (AID 651692).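 Further: more negative values mean stronger loss of viable cell signal.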 The following applies: MDA-MB-231 viability, 24 h; series mostly up to 26 µM. (In general: In ATP-based viability assays light output follows the ATP content of the culture.)
In the case of `CCOC(=O)c1cnc2ccc(C)cc2c1NCCN1CCOCC1`, the call was inactive. As for `CN(C)c1cc(NC(=O)CNC(C)(C)C)c2ccccc2n1`, the entry is “inactive”; as for `CN(C)CCCNc1nc(-c2ccc(Cl)cc2)nc2ccccc12`, “inactive”. Take `Nc1ccc(-c2nc3c(ccc4ccccc43)[nH]2)cc1`: the compound was classed as inactive.

As for `CCOC(=O)c1cnc2c(Cl)cccc2c1NCCCN1CCOCC1`, the compound was classed as inactive. In the case of `Cc1ccc(-c2nc(NCCN3CCOCC3)c3ccccc3n2)cc1`, the outcome was inactive. As for `COc1ccc(OC)c2c(C)cc(NCCN3CCOCC3)nc12`, the entry is “inactive”; as for `Cc1ccc2c(c1)c1nc3ccccc3nc1n2CCN1CCOCC1`, “inactive”.

On to `O=C(Nc1ccc(C2=NCCN2)cc1)c1ccc(C(=O)Nc2ccc(C3=NCCN3)cc2)c(Cl)c1`, for which the compound was called inactive. As for `O=C(COc1ccc2c(c1)oc(=O)c1ccccc12)NCCCN1CCOCC1`, the entry is “inactive”. Next, `CN(C)CCNc1ncnc2sc(-c3ccccc3)cc12`: “inactive”; `Cc1cccc2cc3c(N)c(C#N)sc3nc12`: “inactive”. As for `COc1ccc(Nc2c3c(nc4ccc(C)cc24)CCC3)cc1`, the entry is “inactive”; as for `CN1CCN(c2nc(-c3ccncc3)nc3ccccc23)CC1`, “inactive”; as for `COc1ccccc1Nc1nc(NCC2CCCO2)c2ccccc2n1` (centres undefined), “inactive”. As for `COc1ccc(-c2cnc3c(NC(C)=O)cc(-c4cccc(C(=O)NCCN(C)C)c4)cn23)cc1OC`, the outcome was inactive. With `CN(C)CCOc1nc(-c2ccccc2)nc2c1oc1ccccc12`, the compound was classed as inactive. As for `CCN(CC)CCN1C(=O)c2cccc3cc(N)cc(c23)C1=O`, the entry is “inactive”; as for `Cc1cccn2c(=O)c3cc(C(=O)NC4CCCC4)c(=N)n(CCCN4CCOCC4)c3nc12`, “inactive”.
